# PubChem BioAssay (EPA / NIEHS)
# Active and inactive are the calls of the source. How the source made its calls: active means hit-call score of the fitted dose curve at least 0.9, where 1 is the maximum; inactive means score below 0.9.
# Key:
# [1] = ATG_ISRE_CIS: Attagene CIS-FACTORIAL HepG2 Assay for human Interferon Regulatory Factor 1 (IRF1) binding to an Interferon-Stimulated Response Element (ISRE) (AID 2282948); settings: HepG2 ISRE cis-reporter (Attagene), mRNA transcription readout; actives raise or lower the signal
# Method in brief: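 Read-out: fluorescent RT-PCR products resolved by capillary electrophoresis, reporting endogenous transcription factor activity via ISRE-driven reporter mRNA in transfected HepG2 cells dosed for 24 h; gain or loss fitted relative to DMSO.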
# [2] = ATG_M_32_CIS: Attagene CIS-FACTORIAL HepG2 Assay for M32 Transcription Factor (Internal Marker) (AID 2282949); settings: HepG2 Attagene cis-factorial M32 reporter, mRNA; actives raise or lower the signal;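 further: background control marker of the multiplexed CIS panel rather than a real target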
# Method in brief: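 Using DMSO as baseline, bidirectional curve fits were applied to reporter mRNA signals. These came from transiently transfected HepG2 cells exposed for 24 h, with RNA analysed by RT-PCR, FAM primer extension, HpaI digestion and CE.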
# [3] = biological target: Hypoxia-inducible factor 1-alpha (Homo sapiens) (UniProt Q16665); experiment: ATG_HIF1a_CIS: Attagene CIS-FACTORIAL HepG2 Assay for human Hypoxia Inducible Factor 1 (HIF1A) (AID 2282951); settings: HepG2 Attagene cis-factorial HIF1a reporter transcription; actives raise or lower the signal
# Chain of Hypoxia-inducible factor 1-alpha (Homo sapiens) (Q16665 whole entry, looked up): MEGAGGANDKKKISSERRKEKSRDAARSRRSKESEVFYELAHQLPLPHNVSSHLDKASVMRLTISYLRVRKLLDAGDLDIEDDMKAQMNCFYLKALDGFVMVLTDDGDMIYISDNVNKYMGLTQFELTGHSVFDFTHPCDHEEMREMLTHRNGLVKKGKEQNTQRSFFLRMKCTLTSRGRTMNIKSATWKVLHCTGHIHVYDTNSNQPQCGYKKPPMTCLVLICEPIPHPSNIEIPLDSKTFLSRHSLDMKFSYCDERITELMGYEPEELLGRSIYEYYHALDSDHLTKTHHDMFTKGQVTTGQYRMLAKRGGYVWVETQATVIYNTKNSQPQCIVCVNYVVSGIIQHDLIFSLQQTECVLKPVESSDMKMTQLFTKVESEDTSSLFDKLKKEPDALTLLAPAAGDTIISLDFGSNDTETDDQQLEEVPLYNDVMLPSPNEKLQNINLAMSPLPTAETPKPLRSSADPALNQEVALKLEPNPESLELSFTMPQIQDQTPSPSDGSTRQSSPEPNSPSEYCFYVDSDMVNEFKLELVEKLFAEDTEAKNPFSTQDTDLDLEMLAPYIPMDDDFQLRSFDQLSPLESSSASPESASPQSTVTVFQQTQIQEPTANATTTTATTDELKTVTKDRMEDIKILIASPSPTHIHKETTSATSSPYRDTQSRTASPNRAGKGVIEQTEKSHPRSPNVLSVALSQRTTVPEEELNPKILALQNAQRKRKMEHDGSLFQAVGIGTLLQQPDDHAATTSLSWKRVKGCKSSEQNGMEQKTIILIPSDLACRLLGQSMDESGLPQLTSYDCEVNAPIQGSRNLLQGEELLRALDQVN
# Method in brief: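 Endogenous-TF cis reporter readout, human HepG2 cells, 24 h incubation; mRNA detected via RT-PCR and capillary electrophoresis fluorescence; DMSO-normalised bidirectional fitting.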
# [4] = biological target: Hepatocyte nuclear factor 6 (Homo sapiens) (UniProt Q9UBC0); experiment: ATG_HNF6_CIS: Attagene CIS-FACTORIAL HepG2 Assay for human Hepatocyte Nuclear Factor 6 (HNF6) (AID 2282952); settings: HepG2 Attagene cis-factorial HNF6 reporter transcription; actives raise or lower the signal
# Chain of Hepatocyte nuclear factor 6 (Homo sapiens) (Q9UBC0 whole entry, looked up, the tested form may be a part): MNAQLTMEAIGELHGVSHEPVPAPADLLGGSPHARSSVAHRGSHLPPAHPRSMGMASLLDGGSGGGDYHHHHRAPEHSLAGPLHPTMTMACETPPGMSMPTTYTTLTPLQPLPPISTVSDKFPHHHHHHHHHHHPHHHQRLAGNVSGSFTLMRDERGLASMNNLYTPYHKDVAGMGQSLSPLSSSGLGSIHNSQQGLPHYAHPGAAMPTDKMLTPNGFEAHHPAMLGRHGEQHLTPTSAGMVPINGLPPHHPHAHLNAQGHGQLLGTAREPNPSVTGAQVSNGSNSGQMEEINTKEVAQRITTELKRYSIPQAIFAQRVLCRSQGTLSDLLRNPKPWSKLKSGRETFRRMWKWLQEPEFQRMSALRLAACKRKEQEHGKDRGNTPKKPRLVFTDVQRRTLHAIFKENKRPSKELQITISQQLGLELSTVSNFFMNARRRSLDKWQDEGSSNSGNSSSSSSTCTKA
# Method in brief: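 Twenty-four-hour chemical treatment of reporter-transfected HepG2 cells precedes RNA isolation, DNase-treated reverse transcription and PCR of reporter sequences. Labelled fragments are sized by capillary electrophoresis and fitted bidirectionally versus DMSO.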
# [5] = biological target: Heat shock factor protein 1 (Homo sapiens) (UniProt Q00613); experiment: ATG_HSE_CIS: Attagene CIS-FACTORIAL HepG2 Assay for human Heat Shock Transcription Factor 1 (HSE) (AID 2282953); settings: HepG2 HSE cis-reporter, Attagene RNA transcription; actives raise or lower the signal
# Chain of Heat shock factor protein 1 (Homo sapiens) (Q00613 whole entry, looked up, the tested form may be a part): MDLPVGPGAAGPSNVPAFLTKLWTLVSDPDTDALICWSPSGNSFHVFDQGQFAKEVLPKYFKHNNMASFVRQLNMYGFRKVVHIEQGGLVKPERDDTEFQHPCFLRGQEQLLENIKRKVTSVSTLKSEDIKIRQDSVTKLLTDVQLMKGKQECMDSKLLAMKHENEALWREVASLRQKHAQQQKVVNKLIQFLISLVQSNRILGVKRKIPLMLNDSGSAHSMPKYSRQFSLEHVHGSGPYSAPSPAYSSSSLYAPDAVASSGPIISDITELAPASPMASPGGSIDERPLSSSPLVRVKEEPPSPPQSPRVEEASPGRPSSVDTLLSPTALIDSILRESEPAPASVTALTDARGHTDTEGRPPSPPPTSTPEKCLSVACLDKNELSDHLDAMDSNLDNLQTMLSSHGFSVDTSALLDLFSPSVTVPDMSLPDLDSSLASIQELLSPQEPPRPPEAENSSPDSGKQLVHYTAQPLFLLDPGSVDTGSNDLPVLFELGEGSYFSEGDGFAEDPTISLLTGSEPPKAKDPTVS
# Method in brief: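 Cells were transfected with cis-element-driven reporter constructs, dosed for 24 h, then total RNA was reverse-transcribed and reporter cDNA amplified, FAM-labelled and digested with HpaI. Fragments were resolved by capillary electrophoresis; gain or loss was fitted against DMSO.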
# [6] = ATG_MRE_CIS: Attagene CIS-FACTORIAL HepG2 Assay for human Metal Responsive Element (MRE) (AID 2282954); settings: HepG2 MRE cis-reporter transcription, Attagene multiplex; actives raise or lower the signal
# Method in brief: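 Readout: capillary electrophoresis of 6-FAM-labelled, HpaI-digested RT-PCR reporter products. System: HepG2 cells carrying transient multiplexed cis reporters, dosed 24 h. Analysis: bidirectional fit, DMSO baseline.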
# [7] = ATG_PBREM_CIS: Attagene CIS-FACTORIAL HepG2 Assay for human Phenobarbital-responsive Enhancer Module (PBREM) (AID 2282955); settings: HepG2 PBREM cis-reporter, Attagene multiplexed transcription; actives raise or lower the signal
# Method in brief: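 Readout: reporter mRNA, fluorescent RT-PCR fragments separated by capillary electrophoresis. System: HepG2 transiently transfected with cis-regulated reporter units. Exposure: 24 h. Analysis: bidirectional, DMSO baseline.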
# [8] = biological target: Paired box protein Pax-6 (Homo sapiens) (UniProt P26367); experiment: ATG_Pax6_CIS: Attagene CIS-FACTORIAL HepG2 Assay for human Paired Box 6 (PAX6) (AID 2282956); settings: HepG2 CIS-FACTORIAL PAX6 reporter transcription, RNA readout; actives raise or lower the signal
# Chain of Paired box protein Pax-6 (Homo sapiens) (P26367 whole entry, looked up): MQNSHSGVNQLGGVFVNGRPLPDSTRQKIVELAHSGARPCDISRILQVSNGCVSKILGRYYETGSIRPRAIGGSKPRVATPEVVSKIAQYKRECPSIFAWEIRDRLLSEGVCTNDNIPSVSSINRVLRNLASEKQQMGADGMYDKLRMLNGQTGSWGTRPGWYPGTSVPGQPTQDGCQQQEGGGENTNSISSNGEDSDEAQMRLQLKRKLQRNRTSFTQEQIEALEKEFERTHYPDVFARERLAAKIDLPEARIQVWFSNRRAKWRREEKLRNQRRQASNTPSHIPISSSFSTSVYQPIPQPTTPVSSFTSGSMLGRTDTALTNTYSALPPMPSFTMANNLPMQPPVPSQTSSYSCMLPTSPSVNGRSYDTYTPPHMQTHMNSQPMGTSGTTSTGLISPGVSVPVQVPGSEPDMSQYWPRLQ
# Method in brief: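 Readout: reporter transcript fluorescence after RT-PCR and capillary electrophoresis. Cells: HepG2, transiently transfected with cis-regulated MRTUs. Exposure 24 h. Gain or loss of signal fitted bidirectionally relative to DMSO.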
# [9] = ATG_PXRE_CIS: Attagene CIS-FACTORIAL HepG2 Assay for human Pregnane X Receptor Element (PXRE) (AID 2282957); settings: HepG2 Attagene CIS-FACTORIAL PXRE reporter, mRNA; actives raise or lower the signal
# Method in brief: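 Bidirectional activity, baselined to DMSO, derived from reporter mRNA fluorescence (RT-PCR plus capillary electrophoresis) in HepG2 cells bearing cis-promoter reporter units, 24 h exposure.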
Compound,outcome [1],outcome [2],outcome [3],outcome [4],outcome [5],outcome [6],outcome [7],outcome [8],outcome [9],AC50 [6],AC50 [9]
O=C(NC(=O)c1c(F)cccc1F)Nc1cc(Cl)c(Oc2ncc(C(F)(F)F)cc2Cl)c(Cl)c1,inactive,inactive,inactive,inactive,inactive,inactive,inactive,inactive,inactive,–,–
COc1ccc([N+](=O)[O-])cc1O,inactive,inactive,inactive,inactive,inactive,inactive,–,inactive,–,–,–
N#CS,inactive,inactive,inactive,inactive,inactive,inactive,–,–,inactive,–,–
Nc1ncn[nH]1,inactive,inactive,inactive,inactive,inactive,–,inactive,inactive,inactive,–,–
CCOC(=O)C(SP(=S)(OC)OC)c1ccccc1 (stereo unspecified),inactive,inactive,inactive,inactive,inactive,–,inactive,inactive,–,37.3 µM (active),1.77 µM (active)
CCCCS(=O)(=O)Cl,inactive,inactive,–,inactive,–,inactive,inactive,inactive,inactive,–,–
CN(C)CCN(C)C,inactive,inactive,inactive,inactive,–,inactive,–,inactive,inactive,–,–
Nc1ccc(-c2ccccc2)cc1,inactive,inactive,inactive,inactive,inactive,–,inactive,–,–,–,30.1 µM (active)
